ST2 IL33 inh = inhibitors of human ST2 (IL1RL1) binding to IL-33, primary screen, biochemical, AlphaLISA. inhibition, % for hits at 17 µM. 78,000 compounds, 2.3% hits. AlphaLISA ST2-Fc/biotin-IL-33 interaction, 1 h; in the data active = inhibition above about 30%
* marks the source's active call; other numbers are inactive results; ! = a repeat was not active. The entries come from a sample that favours hits as a whole.

COc1ccc(NC(=O)c2ccccc2Br)cc1 was read as ST2 IL33 inh inactive.
Screening CN(Cc1ccccc1)c1ncnc2sc3c(c12)CCCC3 returned ST2 IL33 inh inactive.
Screening COc1ccccc1/C=C/C1=NC(=C\c2cccc([N+](=O)[O-])c2)/C(=O)O1 returned ST2 IL33 inh inactive.
For COc1ccc(C2=NN(C(C)=O)C(c3ccccc3OC)C2)cc1OC (configuration not stated) the results were ST2 IL33 inh inactive.
CCn1cc(C(=O)N2CCN(C)CC2)c2cc(OC)c(OC)cc2c1=O was read as ST2 IL33 inh inactive.
Cc1[nH]nc2c1C(c1cc(Br)cs1)C(C#N)=C(N)O2 (configuration not stated) was read as ST2 IL33 inh 33%*.
COCc1c(C(=O)NC2CCC(n3cnnc3)CC2)noc1C (configuration not stated) was read as ST2 IL33 inh inactive.
Screening CCCCn1cnc2c(cnn2-c2ccc(Cl)cc2)c1=O returned ST2 IL33 inh 30%*.
Screening Oc1cccc(C=Nc2ccc(Cl)c(Cl)c2)c1O returned ST2 IL33 inh inactive.
`CC1=CC(=NS(=O)(=O)c2cccc([N+](=O)[O-])c2)C=CC1=O` gave ST2 IL33 inh inactive.
For CCCOc1ccc(-c2nc3s/c(=C\c4ccc(OC)cc4)c(=O)n3n2)cc1 the results were ST2 IL33 inh inactive.
Screening c1nc(-c2cc(NC3CCCC3)nc3[nH]ccc23)cc(N2CCOCC2)n1 returned ST2 IL33 inh 30%*.
`O=[N+]([O-])c1cccc(-c2noc([C@@H]3C[C@@H](O)CN3Cc3ccccc3)n2)c1` gave ST2 IL33 inh inactive.
Screening O=C(Nc1ccc(F)c(F)c1)c1cnccn1 returned ST2 IL33 inh inactive.
Cc1nc2ccccc2n1C(=O)c1ccccc1[N+](=O)[O-] was read as ST2 IL33 inh inactive.
Screening COc1ccc(Nc2ccc(OC)cc2)cc1 returned ST2 IL33 inh 70%*.
Screening O=C(CN1C(=O)C2(OCCCO2)c2ccccc21)NC1CCCCC1 returned ST2 IL33 inh inactive.
For COc1ccc(CNC(=O)C2CCN(Cc3ccccc3OC)CC2)cc1 the results were ST2 IL33 inh inactive.
Screening Cc1ccc(NCC(O)Cn2c(C)c(C)c3ccccc32)cc1 (configuration not stated) returned ST2 IL33 inh 36%*!.
Cc1cc(-n2ccnc2C)n2c(nc3ccccc32)c1C#N was read as ST2 IL33 inh inactive.
`O=C(c1ccc2nc3ccccc3c(=O)n2c1)N1CCN(Cc2ccc3c(c2)OCO3)CC1` gave ST2 IL33 inh inactive.
C=CCn1c(=N)c(C(=O)NCC)cc2c(=O)n3ccccc3nc21 was read as ST2 IL33 inh inactive.
For O=[N+]([O-])c1ccc(S(=O)(=O)c2nc3ccccc3s2)c(Cl)c1 the results were ST2 IL33 inh 54%*.
O=C(c1ccc2c(c1)N(Cc1ccc(F)cc1Cl)C(=O)CS2)N1CCOCC1 was read as ST2 IL33 inh inactive.
Screening COc1ccc(Nc2cc(C)nc(Nc3ccc(NC(=O)c4ccc(OC)cc4)cc3)n2)cc1 returned ST2 IL33 inh 32%*.
`O=C(Oc1cc(O)c2c(c1)O[C@@H](c1ccc(O)c(O)c1)[C@H](O)C2)c1cc(O)c(O)c(O)c1` gave ST2 IL33 inh inactive.
Screening N#Cc1nc(-c2ccc(F)cc2)oc1NCc1ccco1 returned ST2 IL33 inh inactive.
For CCCCc1ccc(NC(=O)C2Cc3ccccc3C(=O)O2)cc1 (configuration not stated) the results were ST2 IL33 inh inactive.
For CCN1/C(=c2/sc3nc4ccccc4n3c2=O)Sc2ccc(OC)cc21 the results were ST2 IL33 inh inactive.
For Cc1nn(CCO)c(C)c1[C@@H]1C=C[C@@H](NCc2cccc(Cl)c2)C1 the results were ST2 IL33 inh inactive.
CCCC(=O)N1CCN(c2cc(C)c(C(C)=O)cc2F)CC1 was read as ST2 IL33 inh inactive.
`COc1cc(OC)cc(C(=O)OCc2nc3ccccc3s2)c1` gave ST2 IL33 inh inactive.
For Cc1ccc(-c2cc(N3CCN(S(=O)(=O)c4ccc(Br)cc4)CC3)ncn2)cc1 the results were ST2 IL33 inh inactive.
CC(=O)NC1=NC(=O)/C(=C/c2ccc(-c3cccc(Cl)c3)o2)S1 was read as ST2 IL33 inh inactive.
`COc1ccc2oc(=O)c(C(=O)Nc3nc(-c4ccccc4)cs3)cc2c1` gave ST2 IL33 inh inactive.
Screening COC(=O)c1cc(O)c(OCc2ccccc2)c(O)c1 returned ST2 IL33 inh inactive.
`Cc1ccc(OCC(=O)Nc2ccc(N3CCCC3)cc2)cc1C` gave ST2 IL33 inh 59%*.
COc1ccc(-c2c3c(=O)n(C)c(=O)n(C)c3c3cccnn23)cc1 was read as ST2 IL33 inh inactive.
CCN1CCN(C2CCN(C(=O)C3CCC(=O)N(Cc4ccccc4F)C3)CC2)CC1 (configuration not stated) was read as ST2 IL33 inh inactive.
For O=C1OC(NCc2cccnc2)(c2ccccc2)c2ccccc21 (configuration not stated) the results were ST2 IL33 inh inactive.

Screens from PubChem.
